Measurements as given in PubChem BioAssay.
The source made the active and inactive calls.

Key:
[1] = small molecules captured by biotinylated probe aFSTL3 – biochemical, small-molecule microarray, fluorescence 635/667, stem cell growth factor project, primary screen (AID 1064); settings: higher = more signal;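 further: measures binding of the biotinylated anti-FSTL3 antibody to printed compounds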
[2] = binders from COS7 lysate, DM2A8 probe, primary screen, torsin A project, cell lysate, small-molecule microarray, fluorescence 635/667 (AID 1065); settings: higher = more signal, COS7 lysate expressing mutant human TOR1A
[3] = small molecules captured by biotinylated probe aFGF2 – biochemical, small-molecule microarray, fluorescence 635/667, stem cell growth factor project, primary screen (AID 1067); settings: higher = more signal;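 further: measures binding of biotinylated aFGF2 protein to printed compounds on slides; z-score merges feature fluorescence and signal-to-noise across triplicate slides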
[4] = small molecules captured by biotinylated probe aFGF10 – biochemical, small-molecule microarray, fluorescence 635/667, stem cell growth factor project, primary screen (AID 1071); settings: higher = more signal;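 further: score merges 667 nm spot intensity and signal to noise from triplicate slides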
[5] = target: Neurogenic locus notch homolog protein 2 (Homo sapiens) (UniProt Q04721); test: small molecules binding Notch2 protein – biochemical, small-molecule microarray, 635 nm fluorescence, stem cell growth factors, primary screen (AID 1073); settings: higher = more signal
[6] = target: Pro-neuregulin-1, membrane-bound isoform (Homo sapiens) (UniProt Q02297); test: small molecules binding neuregulin-1 protein – biochemical, small-molecule microarray, fluorescence 635/667, psychiatric disease protein project, primary screen (AID 1075); settings: NRG1 binding, 635 nm fluorescence, higher = more signal;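 further: score combines 667 nm spot fluorescence with signal to noise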
[7] = test system: Neuregulin-1 EGF-like domain; test: small molecules binding NRG1 EGF domain – biochemical, small-molecule microarray, 635 nm fluorescence, primary screen (AID 1081); settings: higher = more signal;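 further: binding of the protein to compounds printed on small-molecule microarray slides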
[8] = FRG1 expression reporter modulators in myotubes – cell-based, C2C12 myotubes, firefly/Renilla luciferase, luminescence, FRG1 inhibition for FSHD, primary screen (AID 1084); settings: FRG1 promoter luciferase, higher = more signal, called active from +8 up or from −8 down
[9] = small molecules captured by biotinylated probe aFST – biochemical, small-molecule microarray, fluorescence 635/667, stem cell growth factor project, primary screen (AID 1086); settings: higher = more signal;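 further: score merges 667 nm fluorescence with signal-to-noise of each printed compound spot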
[10] = binders of probe aHhip on microarray, primary screen, stem cell growth factor project, biochemical, small-molecule microarray, fluorescence 635/667 (AID 1087); settings: higher = more signal;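 further: score merges spot fluorescence at 667nm with spot signal to noise ratio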
[11] = test system: PRMT1 (protein arginine N-methyltransferase 1); test: small molecules binding arginine methyltransferase PRMT1 – biochemical, small-molecule microarray, 635 nm fluorescence, primary screen (AID 1088); settings: higher = more signal;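 further: binding of Prmt1 protein to compounds spotted on small-molecule microarray slides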
[12] = growth effects on S. cerevisiae YJM789 – YJM789 clinical isolate, OD600, 24 h, basal, primary screen (AID 1089); settings: higher = more signal, called active from +8 up or from −8 down;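 further: growth of clinical yeast isolate S. cerevisiae YJM 789 seeded 1000 cells per well; test concentration not given here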
[13] = S. pombe growth modifiers, basal conditions – strain 972, OD600, 24 h, no modulator, primary screen (AID 1090);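 further: basal condition with compound alone and no growth modifier present; test concentration not given here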; settings: S. pombe 972 growth, higher = more signal, called active from +8 up or from −8 down
[14] = budding yeast growth modifiers under rapamycin – strain BY4716, OD600, 96 h, primary screen (AID 1091); further: test concentration not given here; settings: S. cerevisiae BY4716 + rapamycin, higher = more signal, called active from +8 up or from −8 down
[15] = target: Torsin-1A-interacting protein 2 (Homo sapiens) (UniProt Q8NFQ8); test: small molecules binding lysate-expressed LULL1 – cell lysate, human LULL1 lysate, 635/667 nm fluorescence, primary screen (AID 1092); settings: small-molecule microarray, hLULL1 lysate binding, 635 nm fluorescence; higher = more signal;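 further: probe is lysate of COS7 cells overexpressing human LULL1; score merges per-feature 667 nm fluorescence with signal-to-noise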
[16] = optical density change of DRC41 E. coli – strain DRC41, OD650, 24 h, E. coli filamentation project, primary screen (AID 1093);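 further: MC1000 strain lacking acrAB efflux and sulA so SOS filamentation is blocked; test concentration not given here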; settings: E. coli DRC41 growth, higher = more signal, called active from +8 up or from −8 down
[17] = probe aLefty2 binding to arrayed compounds – biochemical, biotinylated probe, 635/667 nm fluorescence, primary screen (AID 1094); settings: small-molecule microarray, higher = more signal;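 further: score merges spot fluorescence near 667 nm with spot signal-to-noise ratio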
[18] = test system: Noggin (protein binding on small-molecule microarray); test: small molecules binding Noggin protein – biochemical, 635/667 nm fluorescence, primary screen (AID 1095); settings: 635 nm fluorescence, higher = more signal;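 further: score merges 667 nm feature fluorescence with signal to noise over triplicate slides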
[19] = target: Neurogenic locus notch homolog protein 3 (Homo sapiens) (UniProt Q9UM47); test: small molecules binding NOTCH3 protein – biochemical, 635/667 nm fluorescence, primary screen (AID 1096); settings: small-molecule microarray, 635 nm fluorescence, higher = more signal
[20] = probe aEGFR binding to arrayed compounds – biochemical, biotinylated probe, 635/667 nm fluorescence, primary screen (AID 1097); settings: small-molecule microarray, higher = more signal;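 further: probe is a biotinylated anti-EGFR antibody binding compounds printed on slides; score combines fluorescence near 667 nm and signal to noise of each spot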

Sequence of Neurogenic locus notch homolog protein 3 (Homo sapiens) (Q9UM47 whole entry, looked up): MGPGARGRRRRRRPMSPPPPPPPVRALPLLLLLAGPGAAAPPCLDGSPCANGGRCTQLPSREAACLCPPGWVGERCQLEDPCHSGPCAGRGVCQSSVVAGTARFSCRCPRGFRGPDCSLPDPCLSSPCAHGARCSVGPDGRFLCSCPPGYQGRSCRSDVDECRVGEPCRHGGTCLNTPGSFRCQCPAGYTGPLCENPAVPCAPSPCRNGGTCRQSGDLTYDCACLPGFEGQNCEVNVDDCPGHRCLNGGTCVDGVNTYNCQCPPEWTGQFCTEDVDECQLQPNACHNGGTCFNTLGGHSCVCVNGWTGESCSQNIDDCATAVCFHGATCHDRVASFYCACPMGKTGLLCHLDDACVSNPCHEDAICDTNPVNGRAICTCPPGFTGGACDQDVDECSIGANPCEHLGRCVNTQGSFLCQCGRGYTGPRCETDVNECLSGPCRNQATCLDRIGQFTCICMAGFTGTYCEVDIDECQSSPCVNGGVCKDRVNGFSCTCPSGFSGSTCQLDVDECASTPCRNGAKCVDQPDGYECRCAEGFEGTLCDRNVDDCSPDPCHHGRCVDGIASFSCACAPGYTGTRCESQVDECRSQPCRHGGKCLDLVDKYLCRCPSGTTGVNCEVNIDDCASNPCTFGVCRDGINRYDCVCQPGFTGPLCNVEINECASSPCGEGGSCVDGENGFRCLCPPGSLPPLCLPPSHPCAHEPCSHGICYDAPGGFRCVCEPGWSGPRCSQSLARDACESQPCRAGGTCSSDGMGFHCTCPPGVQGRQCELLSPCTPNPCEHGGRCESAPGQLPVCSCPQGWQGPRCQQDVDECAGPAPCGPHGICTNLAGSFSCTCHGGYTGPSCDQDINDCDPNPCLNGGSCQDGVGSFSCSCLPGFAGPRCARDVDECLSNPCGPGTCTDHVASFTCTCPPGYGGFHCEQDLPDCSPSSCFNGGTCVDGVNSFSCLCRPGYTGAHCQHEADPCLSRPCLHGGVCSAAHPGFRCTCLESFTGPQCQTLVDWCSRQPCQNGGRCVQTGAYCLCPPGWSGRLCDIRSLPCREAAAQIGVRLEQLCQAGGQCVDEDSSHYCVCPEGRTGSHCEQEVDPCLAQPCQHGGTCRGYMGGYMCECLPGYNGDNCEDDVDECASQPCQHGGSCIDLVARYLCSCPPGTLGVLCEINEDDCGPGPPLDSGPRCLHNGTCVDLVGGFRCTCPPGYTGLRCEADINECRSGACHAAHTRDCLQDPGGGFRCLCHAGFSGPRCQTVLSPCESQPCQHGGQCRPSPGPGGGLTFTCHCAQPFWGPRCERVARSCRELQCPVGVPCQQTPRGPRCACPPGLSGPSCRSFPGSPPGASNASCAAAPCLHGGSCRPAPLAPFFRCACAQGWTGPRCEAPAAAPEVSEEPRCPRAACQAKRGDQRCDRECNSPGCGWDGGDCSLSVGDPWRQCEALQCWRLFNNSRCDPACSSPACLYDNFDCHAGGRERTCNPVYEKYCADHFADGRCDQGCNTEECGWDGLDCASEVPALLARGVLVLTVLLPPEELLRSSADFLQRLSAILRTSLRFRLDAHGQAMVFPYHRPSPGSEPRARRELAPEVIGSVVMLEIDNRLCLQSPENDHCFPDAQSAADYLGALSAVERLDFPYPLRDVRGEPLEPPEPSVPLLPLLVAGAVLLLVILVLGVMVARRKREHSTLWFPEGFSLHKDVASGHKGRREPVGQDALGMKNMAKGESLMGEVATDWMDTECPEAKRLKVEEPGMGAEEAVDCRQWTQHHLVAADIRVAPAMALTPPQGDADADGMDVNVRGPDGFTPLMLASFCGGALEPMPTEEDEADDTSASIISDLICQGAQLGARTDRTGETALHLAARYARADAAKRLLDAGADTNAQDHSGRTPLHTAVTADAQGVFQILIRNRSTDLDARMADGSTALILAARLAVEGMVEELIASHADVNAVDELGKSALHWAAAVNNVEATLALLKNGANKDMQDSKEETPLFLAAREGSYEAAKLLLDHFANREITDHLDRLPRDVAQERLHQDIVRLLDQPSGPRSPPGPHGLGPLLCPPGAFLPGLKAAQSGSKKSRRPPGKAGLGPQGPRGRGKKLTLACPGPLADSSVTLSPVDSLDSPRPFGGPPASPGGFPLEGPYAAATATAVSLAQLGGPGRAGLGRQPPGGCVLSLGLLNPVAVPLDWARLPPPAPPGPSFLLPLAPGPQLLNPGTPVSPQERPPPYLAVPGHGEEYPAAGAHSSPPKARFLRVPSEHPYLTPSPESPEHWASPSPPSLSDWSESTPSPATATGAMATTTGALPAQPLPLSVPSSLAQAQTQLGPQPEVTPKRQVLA
Sequence of Pro-neuregulin-1, membrane-bound isoform (Homo sapiens) (Q02297 whole entry, looked up, the tested form may be a part, canonical isoform): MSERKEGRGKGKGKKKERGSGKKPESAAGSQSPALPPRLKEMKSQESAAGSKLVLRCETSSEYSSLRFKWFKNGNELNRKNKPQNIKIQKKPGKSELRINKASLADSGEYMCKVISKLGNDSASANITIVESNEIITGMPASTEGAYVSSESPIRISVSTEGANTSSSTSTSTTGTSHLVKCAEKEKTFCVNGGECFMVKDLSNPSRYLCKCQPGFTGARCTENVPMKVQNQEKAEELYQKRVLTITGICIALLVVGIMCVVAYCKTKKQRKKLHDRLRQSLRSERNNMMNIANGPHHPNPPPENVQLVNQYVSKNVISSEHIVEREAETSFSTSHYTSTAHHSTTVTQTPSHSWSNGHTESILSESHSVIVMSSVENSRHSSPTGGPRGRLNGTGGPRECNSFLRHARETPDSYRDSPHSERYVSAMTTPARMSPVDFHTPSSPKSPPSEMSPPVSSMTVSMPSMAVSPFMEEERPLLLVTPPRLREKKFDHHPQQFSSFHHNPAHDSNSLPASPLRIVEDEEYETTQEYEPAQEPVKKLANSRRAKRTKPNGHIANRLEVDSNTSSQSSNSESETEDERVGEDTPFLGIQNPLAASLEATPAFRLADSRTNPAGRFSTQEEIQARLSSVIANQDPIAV
Sequence of Torsin-1A-interacting protein 2 (Homo sapiens) (Q8NFQ8 whole entry, looked up): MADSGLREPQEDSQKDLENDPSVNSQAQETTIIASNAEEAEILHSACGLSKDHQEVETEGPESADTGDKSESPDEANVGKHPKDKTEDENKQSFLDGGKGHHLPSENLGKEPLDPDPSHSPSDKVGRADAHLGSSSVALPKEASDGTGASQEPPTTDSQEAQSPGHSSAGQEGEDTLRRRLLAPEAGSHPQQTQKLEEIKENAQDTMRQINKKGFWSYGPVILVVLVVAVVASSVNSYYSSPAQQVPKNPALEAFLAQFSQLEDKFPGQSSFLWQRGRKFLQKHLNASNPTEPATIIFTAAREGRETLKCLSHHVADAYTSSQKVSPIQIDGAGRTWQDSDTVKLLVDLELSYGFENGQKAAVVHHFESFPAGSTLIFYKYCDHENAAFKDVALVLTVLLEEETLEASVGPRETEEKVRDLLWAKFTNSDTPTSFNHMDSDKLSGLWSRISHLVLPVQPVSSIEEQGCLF

SMILES | composite z-score [1] | composite z-score [2] | composite z-score [3] | composite z-score [4] | composite z-score [5] | composite z-score [6] | composite z-score [7] | z-score [8] | composite z-score [9] | composite z-score [10] | composite z-score [11] | z-score [12] | z-score [13] | z-score [14] | composite z-score [15] | z-score [16] | composite z-score [17] | composite z-score [18] | composite z-score [19] | composite z-score [20]
COC(=O)[C@@]1(Cc2ccc(OC)cc2)[C@H]2c3cc(C(=O)N4CCCC4)n(CCc4ccccn4)c3C[C@H]2CN1C(=O)c1ccccc1 | 0.587 | -0.0862 | 0.233 | 0.291 | 1.42 | 1.81 | 1.13 | 3.33 (inactive) | 0.462 | 0.251 | -1.52 | 0.328 (inactive) | 0.479 (inactive) | 0.556 (inactive) | 3.62 | -1.41 (inactive) | 0.0363 | -0.857 | -0.14 | -0.0122
CC(C)[C@H]1COC(=O)N1C(=O)[C@H]1[C@@H](c2ccccc2)N(c2ccccc2)O[C@@H]1C | -0.385 | 0.182 | -0.204 | 0.488 | 1.14 | 0.182 | 0.974 | -0.803 (inactive) | 0.301 | -0.367 | 0.842 | -0.384 (inactive) | -2.87 (inactive) | 0.0611 (inactive) | 1.29 | 0.874 (inactive) | -0.0023 | 0.403 | 0.757 | -0.12
Cc1ccccc1/C=C/C=O | -0.162 | -0.623 | -0.135 | -0.0909 | -1.09 | -0.628 | -0.631 | 0.258 (inactive) | -0.127 | 0.0957 | -1.47 | -1.01 (inactive) | -3.42 (inactive) | -0.402 (inactive) | -0.672 | 0.35 (inactive) | -0.13 | -0.13 | -1.63 | -0.307
CCN(CC)c1ccc(N2CC=CC34O[C@@H]5C=CCCOC(=O)C5[C@H]3C(=O)N(CCCO)[C@@H]4C2=O)cc1 (stereo not given in full) | -0.0768 | -0.288 | -0.158 | -0.332 | -0.816 | -0.613 | -0.0612 | -0.306 (inactive) | -0.177 | -0.134 | -0.664 | -0.452 (inactive) | -0.983 (inactive) | -0.282 (inactive) | -1.02 | 1.87 (inactive) | -0.122 | 0.232 | -0.155 | -0.162
O=C(CS)NCCCCCNC(=O)[C@H]1C[C@H]2C(=O)N[C@@H](Cc3ccccc3)C(=O)N2[C@H]1c1cccc(OCCO)c1 | 0.0238 | 1.31 | -0.0195 | 1.16 | 0.617 | 0.244 | 1.33 | -0.676 (inactive) | 0.551 | -0.156 | 1.52 | -3.02 (inactive) | -0.991 (inactive) | -0.276 (inactive) | 2.55 | 1.94 (inactive) | 0.0669 | 1.44 | 1.09 | 0.12
CO[C@H]1O[C@H](CO)[C@@H](OC(=O)Nc2ccccc2-c2ccccc2)[C@H](OC(=O)Nc2ccccc2-c2ccccc2)[C@H]1OC(=O)Nc1ccccc1-c1ccccc1 | -0.0136 | 1.68 | 0.17 | 1.17 | 1.4 | 0.885 | 1.42 | 0.849 (inactive) | 0.374 | 0.245 | 1.54 | 3.06 (inactive) | 2.48 (inactive) | 10.6 (active) | 3.23 | 0.956 (inactive) | 0.115 | 0.65 | 1.08 | 0.0553
CC(C)N1C(=O)c2ccccc2[C@](C)(C(=O)NC2CC2)[C@@H]1c1ccc(CO)cc1 | -0.181 | 0.007 | -0.129 | -0.0282 | 0.38 | 0.602 | 1.21 | -0.0117 (inactive) | 0.048 | 0.0246 | 1.49 | -0.0975 (inactive) | 0.193 (inactive) | -0.699 (inactive) | 2.66 | 0.738 (inactive) | -0.14 | 0.614 | 0.764 | -0.081
COc1ccc([Si](C)(C)[C@@H]2[C@@H](CCO)O[C@]3(C(=O)N(Cc4ccc(N5C(=O)c6cccc7cccc5c67)cc4)c4ccccc43)[C@H]2C)cc1 | 0.458 | 0.23 | -0.0566 | -0.383 | -0.35 | 0.995 | 0.695 | -3.01 (inactive) | -0.292 | -0.189 | 0.856 | 1.41 (inactive) | 1.54 (inactive) | 35.5 (active) | 0.854 | 0.631 (inactive) | -0.0728 | -0.753 | -0.017 | -0.208
O=C1c2ccccc2[C@@]2(Cc3ccccc3N(Cc3ccccc3)C2=O)[C@H](c2ccc(CO)cc2)N1Cc1ccccc1C(F)(F)F | 0.178 | -1.44 | -0.083 | -0.236 | -0.233 | 0.363 | 0.114 | -0.366 (inactive) | -0.0954 | -0.125 | -0.325 | 0.376 (inactive) | -0.666 (inactive) | -1.11 (inactive) | 2.03 | 0.127 (inactive) | -0.222 | -0.848 | 0.117 | -0.243
COC(=O)[C@@]1(Cc2ccc(F)cc2)[C@H]2c3cc(C(=O)N(C)C)n(CCCNc4ccc(C(F)(F)F)cc4Cl)c3C[C@H]2CN1C(=O)c1ccccc1 | 0.785 | 0.34 | 0.311 | 0.754 | 1.75 | 1.16 | 1.27 | 0.452 (inactive) | 1.55 | -0.114 | 1.41 | 0.406 (inactive) | 1.06 (inactive) | 5.11 (inactive) | 3.36 | -1.3 (inactive) | 0.555 | 0.282 | 1.02 | 0.361
